Assay results reported in PubChem BioAssay AID624141 (Broad Institute, 2012).
About 260 (1.5%) of roughly 17,000 compounds were called active.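 The calls were made as follows: active = spot fluorescence over background with P-value below 7% in all four replicate spots, showing protein binding; inactive = the rest.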 This excerpt belongs to a sample that is enriched for actives.

target: Myc proto-oncogene protein (Homo sapiens) (UniProt P01106); test: small molecules binding His-tagged c-Myc – biochemical, small molecule microarray, anti-His fluorescence, primary screen (AID 624141)
Sequence (P01106 whole entry, looked up): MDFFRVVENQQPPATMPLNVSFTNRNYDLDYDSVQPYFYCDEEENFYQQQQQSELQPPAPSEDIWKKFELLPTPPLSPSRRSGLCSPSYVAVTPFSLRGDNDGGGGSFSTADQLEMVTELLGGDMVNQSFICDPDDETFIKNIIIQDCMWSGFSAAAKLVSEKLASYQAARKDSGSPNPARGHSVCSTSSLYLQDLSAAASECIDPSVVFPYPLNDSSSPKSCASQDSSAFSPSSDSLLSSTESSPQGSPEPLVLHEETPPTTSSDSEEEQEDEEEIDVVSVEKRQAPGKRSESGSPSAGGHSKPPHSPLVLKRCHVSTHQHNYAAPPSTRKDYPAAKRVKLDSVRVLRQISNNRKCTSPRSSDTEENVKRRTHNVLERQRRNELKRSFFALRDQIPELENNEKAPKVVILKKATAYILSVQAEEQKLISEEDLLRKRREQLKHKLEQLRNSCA

Row | SMILES | outcome
1 | COc1ccc2[nH]cc(CCNCc3ccc(Br)cc3)c2c1 | inactive
2 | c1ccc(CCCCN2CCC(c3ccccc3)CC2)cc1 | inactive
3 | CN[C@@H]1C[C@H]2O[C@@](C)([C@@H]1OC)n1c3ccccc3c3c4c(c5c6ccccc6n2c5c31)C(=O)NC4 | inactive
4 | c1cncc(CNCCc2c[nH]c3ccccc23)c1 | active
5 | C[C@H](CO)N1C[C@H](C)[C@H](CN(C)C(=O)Oc2ccc3ccccc3c2)OCc2cnnn2CCCC1=O | inactive
